TDP1 cell CPT: DT40-hTDP1 cell growth loss with CPT; hit rate 12% among 420,000; Potency, µM (titrated, usually from 46.2 µM), without a hit: at the highest dose activity change, negative = growth inhibition, actives largely listed as inhibitors; AID 686979; chicken DT40 Tdp1-/-;hTDP1 cells + 20 nM CPT, ATP luminescence, 48 h; note: potency is the fitted concentration of half-maximal effect; nearly all actives have a fitted effect of over 55% in size
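Cell growth measured by CellTiter-Glo luminescence after a minimum 48 h, 37 C compound exposure with 20 nM CPT in Tdp1-knockout DT40 cells stably expressing hTDP1, seeded 400/well; qHTS titration format.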
TDP1 cell noCPT: qHTS for Inhibitors of human tyrosyl-DNA phosphodiesterase 1 (TDP1): qHTS in cells in absence of CPT | hit rate 15% among 420,000 | DT40 Tdp1-/- hTDP1 cells, no CPT, ATP luminescence, 48 h | Potency, µM (titrated, usually from 46.2 µM), inactives show top-dose activity change, negative = growth inhibition, most hits filed as inhibitors | AID 686978, 2013; note: potency is the fitted concentration of half-maximal effect; nearly all actives have a fitted effect of over 55% in size
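Seeded 400 DT40-hTDP1 cells/well (vehicle DMSO, no 20 nM CPT); pinned compounds; ≥48 hr at 37 °C; CellTiter-Glo luminescence as viability measure.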
HT1080-NT tox: kills 2HG-producing HT-1080-NT fibrosarcoma cells. HT-1080-NT fibrosarcoma viability, CellTiter-Glo ATP luminescence, 48 h. hit rate 1.6% among 360,000. Potency, µM (doses to about 46.1 µM), for inactives: top-dose activity, negative = less viability, most hits filed as cytotoxic;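 note: NT is the 2HG producing partner of a matched IDH1 knockdown line; potency is the fitted concentration of half-maximal effect; 0% = DMSO-treated cells and -100% = media-only wells without cells; nearly all actives have a fitted effect of over 55% in size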
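Viability by CellTiter-Glo luminescence after 48 h compound exposure at 37C of HT-1080-NT cells (750/well, RPMI, 5% FBS). % activity scaled between DMSO wells and medium-only wells, then curve-fitted and categorized by curve class.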
IL-1B inflam inh: inhibitors of inflammasome signaling (IL-1 beta secretion) | hit rate 4.7% among 360,000 | activity change, % at 57.5 µM | THP-1 LPS/ATP IL-1B secretion, AlphaLISA, 16 h; active compounds read low; in the data active = activity change below about -50%; inconclusive = mostly about -30% to -49%
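THP-1 cells pretreated 1 hr with compounds (up to 57.5 uM final), then stimulated with LPS (250 ng/mL final) plus ATP (1.25 mM final); secreted IL-1B measured by AlphaLISA after 16 hr, decreased signal indicating inhibition.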
HT1080 IDH1KD tx: kills HT-1080 cells with IDH1 knockdown; Potency, µM (titrated, usually from 46.1 µM), inactives show top-dose activity, negative = toxicity, actives largely listed as cytotoxic; HT-1080 IDH1 knockdown viability, ATP luminescence, 48 h; hit rate 2% among 360,000; AID 686971;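 note: potency is the fitted concentration of half-maximal effect; 0% = DMSO wells and -100% = cell-free medium wells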
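HT-1080-IDH1KD cells (IDH1 knocked down), 750/well in RPMI with 5% FBS, treated with compound 48 h at 37 degrees C. Viability by CellTiter-Glo luminescence, normalised to DMSO and no-cell wells; concentration-response curves classed.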
12-LOX inh: inhibitors of human 12S-lipoxygenase ALOX12; hit rate 1.1% among 580,000; P18054; Potency, µM (highest dose often 108 µM), for the others: at the highest dose activity change, negative = inhibition, hits mostly inhibitors; AID 1671190; purified 12hLO, xylenol orange hydroperoxide absorbance; note: potency is the fitted concentration of half-maximal effect
Target sequence (P18054 whole entry, looked up): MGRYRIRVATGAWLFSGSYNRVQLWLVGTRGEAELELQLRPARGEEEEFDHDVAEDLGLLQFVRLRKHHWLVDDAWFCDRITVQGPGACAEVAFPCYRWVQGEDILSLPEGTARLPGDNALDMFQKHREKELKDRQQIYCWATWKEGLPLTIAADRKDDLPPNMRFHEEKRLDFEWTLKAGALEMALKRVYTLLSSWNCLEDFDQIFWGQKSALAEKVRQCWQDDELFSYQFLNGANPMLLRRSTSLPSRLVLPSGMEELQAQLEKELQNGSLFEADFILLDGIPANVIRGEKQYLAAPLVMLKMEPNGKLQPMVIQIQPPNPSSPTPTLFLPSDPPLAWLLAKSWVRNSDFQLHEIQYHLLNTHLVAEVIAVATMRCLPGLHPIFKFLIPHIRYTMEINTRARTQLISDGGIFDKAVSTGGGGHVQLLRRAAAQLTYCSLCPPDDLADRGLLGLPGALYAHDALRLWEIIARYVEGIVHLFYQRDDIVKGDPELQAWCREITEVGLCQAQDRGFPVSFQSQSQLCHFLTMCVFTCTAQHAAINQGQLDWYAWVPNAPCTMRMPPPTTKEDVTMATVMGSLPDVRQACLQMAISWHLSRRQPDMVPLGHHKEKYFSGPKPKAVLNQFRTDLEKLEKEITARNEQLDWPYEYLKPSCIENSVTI
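Purified human 12hLO at 150 nM in 25 mM Hepes, 0.01% Triton X-100, pH 7.0, preincubated 15 min at room temperature with compound. Reaction started with 40 uM arachidonic acid, 30 min at room temperature. Hydroperoxide measured by Fe-xylenol orange, 573/405 nm absorbance ratio.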
* = called active by the depositor; ? = inconclusive; · = no result shown; [ ] = another dose, or the depositor's remark. Only a selection was taken, and hits are over-represented in it overall. Unless noted, calls come from the whole dose curve; as a rule, active = well fitted curve in the direction sought with a large enough effect; inconclusive = small, poorly fitted or top-dose-only effect, or another doubt; inactive = no such curve, though single readings can be large; an effect the other way counts as inactive or inconclusive. Unless noted, % is set by controls: 0 for no effect and ±100 for the full control effect.

SMILES	TDP1 cell CPT	TDP1 cell noCPT	HT1080-NT tox	IL-1B inflam inh	HT1080 IDH1KD tx	12-LOX inh
COc1cc(C(=O)NNC(=O)c2ccc(F)cc2)ccc1OCC(=O)N1CCOCC1	2%	-4%	-4%	30	-3%	6%
COc1ccc2cc3cc(C(=O)NCCc4ccccc4)sc3nc2c1Cl	12µM*	16µM*	·	·	·	-35%
CCOc1ccc2nc(N3CCCC(C(=O)NCCc4ccc(C)cc4)C3)sc2c1 (stereo unspecified)	12µM*	15µM*	·	·	·	4%
OC1(c2ccccc2)CN(c2ccccc2)C2=[N+]1CCS2 (stereo unspecified)	?	-28%	5%	-66*	1%	?
CN(C1=NS(=O)(=O)c2ccccc21)c1ccc(OC(=O)c2ccccc2F)cc1	-23%	?	4%	-5	3%	-8%
CN1C(=O)N(CC(=O)N2CCN(S(=O)(=O)c3ccc4c(c3)CCC4)CC2)C(=O)C12CCCCC2	?	?	5%	16	6%	?
COc1ccc(OC)c(CNC(=O)c2cc(=O)[nH]c3ccc(S(=O)(=O)N4CCCCC4C)cc23)c1 (stereo unspecified)	?	16µM*	·	·	·	-25%
Cc1nn2cc(-c3cccc(Cl)c3)cnc2c1Cl	16µM*	15µM*	0%	14	?	15%
CC1Nc2ncnc(N3CCN(c4ccccn4)CC3)c2N(Cc2ccccc2)C1=O (stereo unspecified)	?	?	3%	-9	0%	0%
O=C(C1CC1)N1CCc2cc(Br)cc(S(=O)(=O)N3CCN(c4cccc(C(F)(F)F)c4)CC3)c21	?	8.2µM*	·	·	·	-22%
O=C(Nc1nccs1)c1ccc(-c2ccccc2Cl)o1	?	?	?	-89*	26%[9.24 µM]	13%
COc1ccc(C(C)=O)cc1Cn1c(C)c(C(=O)NCc2ccc(C(C)C)cc2)sc1=O	?	?	-22%	26	-21%	0%
O=C(O)C1CN(C(=O)N2CCOCC2)CCN(C2CCOCC2)C1 (stereo unspecified)	·	·	·	·	·	-10%
O=C(NC1CC1)c1nc(-c2cccnc2)c2cnccn12	·	·	·	·	·	-1%[12.5 µM]
O=C(Nc1ccccc1Cc1ccccc1)c1ccccc1NS(=O)(=O)c1ccc(Cl)s1	4.6µM*	3.7µM*	16µM*	-26	?	?
CCOC(=O)c1c(-c2ccccc2)oc2ccc(N(C(C)=O)S(=O)(=O)c3ccccc3)cc12	?	?	·	·	·	-17%
CCSc1nc2sc3c(c2c(=O)n1-c1ccccc1)CCN(C(C)C)C3	10µM*	21µM*	20%	-27	24%	?
C=CCn1c(=O)c(C(=O)NCc2ccc3c(c2)OCO3)c(O)c2cc(OC)c(OC)cc21	?	18µM*	20%	-21	15%	12%
Cc1cccc2cc(CN(CCCO)C(=O)Nc3ccccc3Cl)c(=O)[nH]c12	?	-21%	-16%	-23	-7%	30%
CCc1nc2c(NC(=O)NCc3ccc(OC)cc3)cccn2n1	·	·	·	·	·	58%
COc1ccc(-c2nc3c(C#N)c[nH]n3c2NC2CCCCC2)c(OC)c1	?	?	·	·	·	1%
Cc1ccccc1S(=O)(=O)N[C@H]1CC[C@@]23CCCN2C(=O)CCC[C@H]3[C@H]1Cc1ccccc1	·	·	·	·	·	-18%
CCOC(=O)C1CCCN(C(=O)c2ccc3nc(-c4ccccc4)c(-c4ccccc4)nc3c2)C1 (stereo unspecified)	?	21µM*	6%	-9	-2%	9%
COc1ccc(C(=O)N2CCCC(Nc3ccc(C(C)C)cc3)C2)c(OC)n1 (stereo unspecified)	?	23µM*	0%	13	3%	?
C=Cc1ccc(Cn2c(=O)n(-c3ccccc3C)c(=O)c3c4c(sc32)CN(C(C)=O)CC4)cc1	?	?	·	·	·	0%
SMILES	TDP1 cell CPT	TDP1 cell noCPT	HT1080-NT tox	IL-1B inflam inh	HT1080 IDH1KD tx	12-LOX inh
Cc1cccc(OCC(=O)N2CCC(n3cc(-c4nc(C(C)C)no4)nn3)CC2)c1	·	·	·	·	·	29%
O=[N+]([O-])c1ccccc1S(=O)(=O)Oc1ccccc1/C=N/n1cnnc1	?	16µM*	-19%	20	-6%	-1%
O=C1N(Cc2cccc(Cl)c2)C[C@@H]2C[C@@H](c3cccc4cccnc34)N3CCC[C@@]123	?	?	?	-28	?	-7%
CC(C)Oc1ccccc1C1(c2ccccc2)NC(=O)NC1=O (stereo unspecified)	6%	?	2%	-7	3%	-19%
CC(COc1ccccc1)N1CCC(CO)(CCc2ccccc2)CC1 (stereo unspecified)	?	?	16µM*	-67*	?	-27%
O=C(COC(=O)c1ccc(O)cc1O)Nc1nnc(-c2ccccc2)o1	-6%	5%	4%	12	3%	21%
CCC(=O)N1Cc2ccccc2CC2(CCCN(Cc3ccccn3)C2)C1 (stereo unspecified)	·	·	·	·	·	10%[6.33 µM]
Cc1ccc(-c2c[n+]3c(n2-c2ccccc2)CCC3)cc1	1.2µM*	0.65µM*	?	-53*	?	154%
COc1ccc(N2CCN(C(=O)Cc3coc4ccc(C)cc34)CC2)cc1	18µM*	?	·	·	·	-21%
COc1ccccc1-c1cnc(C(O)c2cc(C)ccc2C)[nH]1 (stereo unspecified)	26µM*	?	-1%	21	-2%	5%
COc1cccc2oc3cc(C#Cc4ccccn4)ccc3c(=O)c12	?	?	20%	-55*	20%	?
